Test results reported in ChEMBL document CHEMBL3988442, “University of Dundee, Small-Polar-MMV Screening Library” (2021).
The campaign covered roughly 85,000 compounds. About 440 (0.52%) showed an effect of 50% or more. This excerpt belongs to a sample that is enriched for strong results.

Assay: In vitro enzyme assay to detect hydrolysis of chlorophenol red-beta-D-[…] directly proportional to the number of Toxoplasma stably expressing beta-galactosidase
Type: functional, organism-based, Toxoplasma gondii
Parameters: scale not given: in the data most compounds retested in dose-response had high values

Structure (SMILES) | Percent Effect (50 µM) | Percent Effect (10 µM)
CC(C)(C)OC(=O)NCc1cc(C(N)=O)co1 | -10.17% | –
CCCn1nc(C)cc1NC(=O)N1CCCC(C#N)C1 (stereo not given) | -0.4936% | –
CC1(CCNC(=O)c2ccon2)OCCO1 | 9.96% | –
CCN(CC)C(=O)C(C)NC(=O)c1cc(C#N)c[nH]1 (stereo not given) | -1.389% | –
CC(C)(C(=O)N1CC[C@@H](O)C1)c1ccccc1 | -3.951% | –
O=C(NCC1(O)CCNC1)c1ccc(F)c(O)c1 (stereo not given) | -8.112% | –
NC1CCC(N2C(=O)CCC2=O)CC1 (stereo not given) | 15.63% | –
CCS(=O)(=O)c1cccc(CN)c1 | 21.69% | –
Clc1ccc(CSc2cnn[nH]2)s1 | -14.75% | –
CC1c2ncc(COc3cccnc3)n2CCN1C(=O)C1=CCCC1.O=C(O)C(F)(F)F (stereo not given) | – | 10.52%
Nc1ccnn1Cc1ccccn1 | -24.54% | –
O=C1NCCN(C(=O)c2ccc(Br)o2)C1c1cccs1 (stereo not given) | 99.65% | –
Cc1ccc(N)c(C)n1 | 4.322% | –
NCc1ccc(CO)cc1 | 0.7244% | –
CC1(C)CCCN(C(=O)CCS(C)(=O)=O)CC1 | -2.783% | –
Cn1ncc(C(=O)N2CCN(CCS(C)(=O)=O)CC2)c1Cl | – | 67.81%
COC(=O)c1ccc(C(=O)NC2(C#N)CCCC2)cc1 | -9.94% | –
CC(=O)N1CCN(C(=O)CCC(C)C)CC1 | -13.31% | –
O=C(Nc1cccc(F)c1)NC1CCN(Cc2ccncc2)CC1 | – | 6.4%
CCCC(=O)N1CCC(O)(Cn2c(CC)nc3ccccc3c2=O)CC1.Cl | – | -0.06406%
OC1CCN(c2ccnc(NCCc3ccccc3Cl)n2)CC1 | – | -8.745%
O=C(c1cc(Cl)ccc1O)N1CCOCC1 | 6.297% | –
CC(C)Cn1cc(NC(=O)N2CCCC2)cn1 | – | -15.58%
COCCC(C)Nc1c[nH]nc1-c1ccccn1 (stereo not given) | 4.849% | –
Cc1ccc(CN(CCCn2ccnc2)Cc2cc(F)ccc2F)s1.O=C(O)CC(O)(CC(=O)O)C(=O)O | – | 64.14%

Structure (SMILES) | Percent Effect (50 µM) | Percent Effect (10 µM)
CC(=O)Nc1ccc(-n2cncn2)nc1 | -6.105% | –
CCN1CCc2nc(NC(=O)c3cc(Br)c[nH]3)sc2C1 | -7.995% | –
Cc1cccc(N2Cc3nc(N4CCC(C)CC4)ncc3C2=O)c1 | – | 14.75%
NCc1cnn(-c2ccc(F)cc2)c1 | 4.484% | –
CCC(=O)N1CCN(c2nc(C)nc3c(C)nn(C)c23)CC1 | – | 56.36%
CC1(C)CCN(C(=O)Nc2ccsc2)CCS1(=O)=O | 14.26% | –
CCOc1ccccc1CNCC1CCN(CC(C)O)CC1 (stereo not given) | – | -9.723%
O=C(C(O)c1ccccc1)N(CCO)Cc1ccsc1 (stereo not given) | 11.77% | –
C=C/C=c1\c(=C/C)oc2c(NCc3ccccc3)nc(CC)nc12 | – | 39.81%
CCc1nc(Nc2cccc(C(=O)NC)c2)c2c(n1)c(C)nn2CC | – | 63.37%
CC(=O)N1CCC(c2n[nH]cc2-c2ccnc(N)c2)C1 (stereo not given) | – | 20.34%
Cc1nn(C)c2c(N3CCN(C)CC3)nc(C3CC3)nc12 | – | 7.951%
CC(C)n1nc2c(cc1=O)CN(c1ncnc3sccc13)CC2 | – | 1.477%
CN1CCC(NCC(O)c2cccc(OCc3ccccc3)c2)CC1 (stereo not given) | – | 74.89%
Cn1ccc(C(=O)N2CCOc3ccccc32)cc1=O | -11.87% | –
OC1(Cc2ccccn2)CCNCC1 | -0.4203% | –
COc1ccc(N2Cc3nc(N4CCCC4)ncc3C2=O)cc1Cl | – | -14.31%
COc1ccc(C2CCCN2c2nnc(C)s2)c(OC)c1 (stereo not given) | – | 0.194%
CC(=O)NCCNC(=O)CC(C)C1CCCCC1 (stereo not given) | -13.76% | –
CCn1cc(N2Cc3nc(N)ncc3C2=O)cn1 | – | 10.4%
CCn1nc(C)c2nc(C(C)C)nc(NCCOC)c21 | – | 21.04%
O=S(=O)(c1ccc2c(c1)CCCN2)N1CCCC1 | 5.041% | –
O=C(NCCn1cnc(C2CCCC2)cc1=O)c1ccc(=O)[nH]n1 | – | -2.574%
Cn1cc(CN2CC(C(=O)Nc3ccccc3)C3(CCOCC3)C2)cn1.O=C(O)C(F)(F)F (stereo not given) | – | -1.627%
CCN(CC(=O)NC)C(=O)C(C)SC (stereo not given) | 23.69% | –

Structure (SMILES) | Percent Effect (50 µM) | Percent Effect (10 µM)
Cc1nn(C)c(C)c1CN(C)C(=O)c1cc(NC(=O)C2CC2)n(C)n1 | – | 51.38%
COc1c(CNC2CCOc3c(Cl)cccc32)c(C)nn1C.Cl (stereo not given) | – | -5.172%
Nc1cccnc1NCc1cccnc1 | 56.86% | –
c1cnn(CCCNCCCn2cccn2)c1 | 0.4357% | –
CC(=O)Nc1ncc(S(=O)(=O)Nc2ccc(F)cc2F)s1 | – | -1.674%
CC1(C)CC(=O)CN1C(=O)c1cc(Cl)c2c(c1)OCO2 | 7.211% | –
O=C1CCCN1CCCNS(=O)(=O)c1ccc(Br)s1 | -1.058% | –
Cc1ccc(C)c(NC(=O)CN2CCC(O)CC2)c1 | -4.783% | –
CC(N)(CO)c1ccc(Br)cc1 (stereo not given) | 5.046% | –
Cc1nnsc1CN(C)C(=O)c1ccccc1 | 22.64% | –
Brc1cc2c(cc1CN1CCCNCC1)OCO2 | -4.823% | –
CCN(CC)CCNC(=O)c1ccc(-n2ccc3ccccc32)s1 | – | 63.07%
NCc1cccc(-c2ccccn2)n1 | 73.75% | –
Cc1cc2[nH]c(=O)c(=O)[nH]c2cc1S(=O)(=O)NC1CCCCC1 | – | 9.258%
CN(CCN1CCCC1=O)C(=O)c1ncccc1Br | -6.361% | –
CC(CO)(CO)NC(=O)Nc1cc(Br)ccc1F | 12.92% | –
O=C(NCC1CCCO1)c1cnn2cccnc12 (stereo not given) | -4.539% | –
C1CCC(COCCc2noc(C3CNC3)n2)C1 | 57.88% | –
CC(C)NC(=O)C(C)n1cncn1 (stereo not given) | 7.173% | –
CC(C)COCCN1CCN(Cc2ccon2)CC1 | 0.7264% | –
Cc1nc(N2CCN(c3ccccc3)CC2)c2c(n1)c(C)nn2C | – | 52.19%
NCc1ccccc1OC(F)(F)F | 14.39% | –
CCN1C[C@H]2CCN(C(C)=O)CC[C@H]2S1(=O)=O | – | -1.674%
CCN1CC2(CC1=O)CN(Cc1ccncc1)CCN(C(=O)C(C)C)C2.O=C(O)C(F)(F)F.O=C(O)C(F)(F)F (stereo not given) | – | 78.24%
CC(c1ccccc1)n1c(SCC(=O)O)nnc1-c1ccccc1Cl (stereo not given) | – | -2.501%
